# Data taken from PubChem BioAssay AID504466 (National Center for Advancing Translational Sciences (NCATS), 2011).
# Among all 330,000 compounds or so, about 4,200 (1.3%) were called active. Where a call stands in place of a potency, no number is given. About 6% were inconclusive and are not listed. The call rests on the fitted dose curve; in most records, active means well fitted activation curve with a large enough effect; inconclusive means small, poorly fitted or top-dose-only effect; inactive means no such curve, though single readings can be large or run the other way. This excerpt belongs to a sample that is enriched for actives.
# Assay: qHTS screen for small molecules that induce genotoxicity in human embryonic kidney (HEK293T) cells expressing luciferase-tagged ELG1; further: nearly all actives have a fitted effect of over 60% in size
# Conditions: HEK293T ELG1-luciferase reporter, luminescence, 16 h; series mostly up to 46 µM
# Method in brief: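 Step 1: seed 2,000 HEK293T ELG1-luciferase cells per well. Step 2: add compound or DMSO, incubate 16 hr at 37 °C. Step 3: ONE-Glo, 30 min at room temperature, read luminescence.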
# Potency means the concentration at half of the fitted maximal effect.
row,SMILES,Potency
1,O=C(Nc1cccc(-c2nc3ccccc3[nH]2)c1)c1ccc(C(=O)Nc2cccc(-c3nc4ccccc4[nH]3)c2)cc1,inactive
2,Cc1ccc(C(=O)NCC(=O)NC2CC2)cc1,inactive
3,CCC(=O)N1CCCc2ccccc21,inactive
4,COc1ccc2[nH]c3c(c2c1)CCN1C(=O)C(CC(=O)NCCCN(C)C)C[C@H](C(=O)N2CCOCC2)[C@@]31CCC1CCCC1 (stereo not given in full),inactive
5,CN(C(=O)c1cccc(NC(=O)Cc2cccc([N+](=O)[O-])c2)c1)C1CCCCC1,inactive
6,COc1cc(C(=O)NC2CCN(C)CC2)ccc1Nc1ncc2c(n1)N(C1CCC(O)CC1)CCC(=O)N2C (stereo not given),inactive
7,CN(Cc1ccc(CNC[C@H]2O[C@@H](n3cnc4c(N)ncnc43)[C@H](O)[C@@H]2O)o1)S(C)(=O)=O,inactive
8,CC(C)NC(=O)Nc1cccc2c1O[C@H](CN(C)S(=O)(=O)c1cccs1)[C@@H](C)CN([C@H](C)CO)C2=O,inactive
9,CCCCNc1c(-c2ccc(OC)c(Sc3ccc(OC)cc3)c2)nc2ccc(Cl)cn12,inactive
10,CCOC(=O)C1CCCN(C(=O)CSc2nnc3nc(C)cc(C)n23)C1 (stereo not given),inactive
11,O=C(OCC(=O)N1CCCCCC1)c1ccc(Br)c(S(=O)(=O)N2CCOCC2)c1,inactive
12,Cc1ccccc1OCC(=O)Nc1nc(C)c(C(=O)N(C)C)s1,inactive
13,Cn1c(=O)n(C)c2cc(C(=O)Nc3ccc4c(c3)OCO4)ccc21,8.2 µM (active)
14,CC(C)(C)OC(=O)NNc1c2ccccc2nc2ccccc12,inactive
15,CSc1ccccc1NC(=O)c1cnc2sc(C)cn2c1=O,3.26 µM (active)
16,CNc1nc(Nc2ccc(C)c(Cl)c2)nc(N)c1[N+](=O)[O-],10.3 µM (active)
17,Cc1cccc(C(=O)OCC(=O)Nc2ccc(F)cc2)c1,inactive
18,Cc1cccnc1CC(C)NC(=O)c1cc(COc2cncc(Cl)c2)on1 (stereo not given),inactive
19,O=C(OCC(=O)N1CCCCCC1)c1ccc(Cl)nc1,inactive
20,CCOC(=O)CSc1nnc(-c2ccc([N+](=O)[O-])cc2)o1,inactive

row,SMILES,Potency
1,O=C(COc1ccccc1F)Nc1nc(-c2ccccn2)cs1,inactive
2,CCN(C[C@H]1N[C@@](Cc2ccccc2)(C(=O)OC)[C@H]2C(=O)N(Cc3ccccc3)C(=O)[C@@H]12)C(=O)c1ccc(C)cc1,inactive
3,O=C(Nc1ncccc1O)c1ccc(C(=O)c2ccccc2)cc1,18.3 µM (active)
4,CCN(CC)C(=O)[C@H]1C[C@H](CC(=O)NCC23CC4CC(CC(C4)C2)C3)C(=O)N2CCc3c([nH]c4cc(CCC(=O)N(C)C)ccc34)[C@]12C,inactive
5,O=C(COC(=O)COc1cccc(F)c1)NCC1CCCCC1,inactive
6,CSc1ccc(C#N)cc1NC(=O)c1cccc(Cl)c1,inactive
7,COc1ccc(Nc2nc(-c3ccccc3)cs2)cc1,0.58 µM (active)
8,Oc1cccc2ccc(/C=C/c3ccc(Br)s3)nc12,20.6 µM (active)
9,COc1cccc(C(=O)NCCSc2ccc(Br)cc2)c1,inactive
10,COc1ccc(NC(=O)COC(=O)c2n[nH]c3ccccc23)c(OC)c1,inactive
11,O=C(OCC(=O)N1CCN(C(=O)c2ccco2)CC1)c1c(Cl)cccc1Cl,inactive
12,O=C(CSc1nccn1-c1cccc(F)c1)NC1CCCC1,inactive
13,O=C(CCc1ccccc1)Nc1cccc(-c2nnc(-c3ccco3)o2)c1,inactive
14,COc1ccc(N=C(C)c2sc3ccccc3c2O)cc1,2.31 µM (active)
15,CCOC(=O)N1CCC(NC(=O)c2cnn3ccccc23)CC1,inactive
16,COc1ccc(NS(=O)(=O)c2ccc(C(=O)Nc3c(C)n(C)n(-c4ccccc4)c3=O)cc2)cc1,inactive
17,Cc1nc2cc(NCc3cccs3)ccc2n1C,inactive
18,C[C@@H]1C(c2ccc(F)cc2)=NN(c2ccc(Br)cc2)[C@H]1C(=O)N1CCOC1=O,inactive
19,O=C(COC(=O)Cn1cnc2ccccc21)Nc1cccc2c1C(=O)c1ccccc1C2=O,inactive
20,COc1ccccc1NC(=O)c1ccc(C)s1,11.6 µM (active)

row,SMILES,Potency
1,CN(Cc1cccnc1)C(=O)c1cc(COc2ccc3ncccc3c2)on1,inactive
2,O=C(CCNC(=O)c1ccccc1Cl)NN=Cc1ccco1,inactive
3,S=c1[nH]c(-c2cccs2)cn1-c1ccccc1,inactive
4,Cc1noc(C)c1NC(=O)Nc1ccc2c(c1)C(=O)N([C@H](C)CO)C[C@H](C)[C@@H](CN(C)S(=O)(=O)c1cn(C)cn1)O2,inactive
5,COc1ccc(C(=O)NCc2ccccc2C)cc1S(=O)(=O)NC1CCCC1,inactive
6,Oc1c(Br)cccc1/C=N/Nc1c(F)c(F)c(F)c(F)c1F,inactive
7,CCN1C[C@@H]2[C@@H]3C(=O)N(Cc4ccccc4)C(=O)[C@@H]3[C@](Cc3ccccc3)(C(=O)OC)N2C1=NC1CCCCC1,inactive
8,COC(=O)[C@]1(Cc2ccccc2)N[C@H](CN(C)S(=O)(=O)c2ccc(OC(F)(F)F)cc2)[C@@H]2C(=O)N(Cc3ccccc3)C(=O)[C@@H]21,inactive
9,Cc1ccc(N2C(=O)N3[C@@H]4c5ccccc5OC[C@@H]4[C@@H](c4ccccc4)[C@@]3(C)C2=O)cc1,inactive
10,Cc1oc(-c2ccccc2F)nc1CS(=O)CC(=O)NCCN1CCCCC1C (stereo not given),inactive
11,COc1ccc(Br)cc1CN(C)C(=O)C1CC(=O)N(C2CCCC2)C1 (stereo not given),inactive
12,CCc1c(C)nc2cc(C)[nH]n2c1=O,inactive
13,O=C(NN=Cc1ccc(N2CCOCC2)cc1)c1cc2ccccc2cc1O,inactive
14,O=C(COc1ccc2oc3c(c2c1)CCCC3)Nc1ccccn1,16.4 µM (active)
15,Cc1c(C(=O)Nc2ccccn2)oc2ccc(Br)cc12,9.2 µM (active)
16,C/C(=N\NC(=O)Cc1ccc(Br)cc1)c1cccnc1,inactive
17,CC[C@]12c3[nH]c4cc(CCC(=O)N(C)C)ccc4c3CCN1C(=O)[C@@H](CC(=O)NCc1ccco1)C[C@@H]2C(=O)N1CCN(C(=O)c2ccco2)CC1,inactive
18,O=C(CSCc1ccc(Cl)cc1)N1CCCCC1,8.91 µM (active)
19,CC1CCCCC1NC(=O)Cn1cnc2c1c(=O)n(C)c(=O)n2C (stereo not given),inactive
20,O=C(CSc1nnc2n1CCCN2)c1ccccc1,inactive
